Hits are enriched below; roughly 0.82% of the tested compounds scored in any of these assays.
TcdB inh – TcdB glycohydrolase inhibitors, primary screen, biochemical, single point, plate reader; Toxin B (Clostridioides difficile), P18177; actives 0.24% (n = 350,000); AID 652162, 2013; inhibition, % at 9.99 µM; TcdB glycohydrolase enzymatic assay; in the data active means inhibition above about 10%
DUSP3 inh – VHR1 phosphatase inhibitors, primary screen, biochemical, absorbance, uHTS; AID 1654, 2009; recombinant VHR phosphatase, pNPP absorbance; Dual specificity protein phosphatase 3 (Homo sapiens), P51452; inhibition, % at 13.3 µM; actives 0.52% (n = 290,000); in the data active means inhibition above about 50%
PrPC TRFRET – inhibitors of human cell surface prion protein PrPC, primary screen, cell-based, TR-FRET; Major prion protein (Homo sapiens), P04156; TR-FRET read-out; inhibition, % at 13.8 µM; actives 0.43% (n = 370,000); AID 720596, 2013; in the data active means inhibition above about 24%; further: 0% = median of the test wells and 100% = reference compound wells
Numbers without * were called inactive; . = not tested or not shown; ! = repeats disagree.

SMILES | TcdB inh | DUSP3 inh | PrPC TRFRET
CCCc1cc(=O)oc2c(C)c(OCC(=O)c3ccc(N4CCCC4)cc3)ccc12 | . | 57.9* | -3.8
O=C(Nc1cccc(F)c1)N1CC(=O)N2[C@@H](CO)[C@@H](c3ccc(Br)cc3)[C@@H]2C1 | -0.8 | . | .
O=C(NC(=S)NCc1ccccc1)c1cccnc1 | 15.8* | 18.8 | 6.2
C[C@@H]1CN([C@H](C)CO)C(=O)c2cc(C#CCN(C)C)cnc2O[C@@H]1CN(C)C(=O)c1cccnc1 | 1.3 | . | .
CC(C)NC(=O)N1C[C@@H]2[C@H](c3ccccc31)[C@@H](CO)N2C(=O)C1CCCC1 | -0.1 | . | .
CCN1CCN(C(c2ccccc2)c2nnnn2Cc2ccc3c(c2)OCO3)CC1 (configuration not stated) | 1.2 | 52.2* | -11.9
COCC(=O)Nc1ccc2c(c1)[C@@H]1C[C@H](CC(=O)NCc3ccncc3)O[C@@H](CO)[C@@H]1O2 | -0.4 | . | .
CCCNC(=O)C1CCN(c2ccc(S(=O)(=O)N3CCOCC3)cc2Cl)CC1 | 0.8 | 57.3* | -2.1
COCc1cn(CC[C@@H]2CC[C@H](NC(=O)Nc3ccc(OC)cc3)[C@@H](CO)O2)nn1 | -1.4 | . | .
N#CC1=C(N)Oc2cc(O)ccc2C1c1ccccc1 (configuration not stated) | . | -11.2 | 4.7
C=CCc1ccc(OCCn2nnc3ccccc32)c(OC)c1 | 0.7 | 55.5* | 11.4
COc1ccc2c3c(n(C)c2c1)[C@@H](CO)N(C(=O)Nc1ccc(F)cc1)CC31CCN(S(=O)(=O)c2cn(C)cn2)CC1 | -8.0 | . | .
C[C@@H]1C[C@@H]2O[C@H]2CCCCC(=O)Cc2cc(O)cc(O)c2C(=O)O1 | . | . | -1.2
CC(C)C12NC(=O)NC(=O)N1CCS2 (configuration not stated) | 10.1* | . | -4.7
Cc1onc(-c2ccccc2)c1C(=O)NCc1ccco1 | . | -2.4 | -2.9
COc1ccc(OC)c(/C=N/n2c(C)nc3ccccc3c2=O)c1 | 1.0 | . | -2.0
CCCc1nc2c([nH]1)c(=O)n(C)c(=O)n2C | 0.6 | 59.6* | -3.5
O=C1NCCc2cc3c(cc21)OCO3 | . | 7.5 | -5.2
O=C(CCC(=O)N1CCSc2ccccc21)Nc1ccc(F)cc1 | 3.3 | -10.2 | -1.6
C[C@H]1CCC/C=C/[C@@H]2C[C@H](O)C[C@H]2[C@@H](O)/C=C/C(=O)O1 | -0.6 | . | 92.6*
Cc1ccsc1C(=O)NN=C1CCCCCC1 | -0.6 | 52.8* | 1.2
COc1ccccc1C(=O)N1C[C@H]2[C@@H](c3ccccc31)[C@@H](CO)N2C(=O)C1CCOCC1 | 0.6 | . | .
Oc1ccc(-c2cn3ccccc3n2)cc1 | 41.2* | -4.9 | -2.2
CCOC(=O)CNC(=O)CNC(=O)c1ccc(OCC(C)C)cc1 | . | 53.4* | -4.4
COc1ccc(CN(C)C[C@H]2OCCCC[C@@H](C)Oc3ccc(NC(=O)CCCN(C)C)cc3C(=O)N([C@@H](C)CO)C[C@@H]2C)cc1 | -1.4 | . | .
SMILES | TcdB inh | DUSP3 inh | PrPC TRFRET
CC(=O)N1CCc2c(sc(NC(=O)Cc3ccc(F)cc3)c2C#N)C1 | 1.1 | -9.1 | -1.1
CCOc1cc(/C=N/NC(=O)c2ccccn2)ccc1OC(=O)c1cccs1 | 1.7 | 44.3 | -4.3
COc1ccc(S(=O)(=O)Nc2ccc3c(c2)C(=O)N([C@@H](C)CO)C[C@@H](C)[C@H](CN(C)C(=O)C2CCCCC2)OCCCC[C@H](C)O3)cc1 | -0.8 | . | .
CCCOc1ccc(-c2nc(=S)[nH][nH]2)cc1 | . | -6.6 | 0.1
Cc1ccc(C(=O)NN=C2CCCCCC2)s1 | -1.0 | 44.3 | -0.6
COc1ccc(Br)cc1C(=O)Nc1ccc(O)cc1 | 24.2* | -7.5 | -4.4
C[C@H](CO)N1C[C@H](C)[C@H](CN(C)S(=O)(=O)c2cccs2)Oc2c(NC(=O)Nc3cccc4ccccc34)cccc2C1=O | 0.6 | . | .
Cc1cc(C(=O)NNC(=O)Nc2ccc(Cl)cc2)no1 | 1.6 | 7.7 | 0.6
CCNC(=O)C[C@@H]1CC[C@@H]2[C@@H](COc3ccc(NC(=O)Nc4ccccc4Cl)cc3C(=O)N2C)O1 | 0.7 | . | .
CCC(C)n1ncn(-c2ccc(N3CCN(c4ccc(OCC5COC(Cn6cncn6)(c6ccc(Cl)cc6Cl)O5)cc4)CC3)cc2)c1=O (configuration not stated) | -0.8 | -6.2 | -2.8
O=c1oc2ccccc2n1Cc1cccc(F)c1 | 1.9 | 52.6* | 5.3
CCNC(=S)N/N=C/c1c(C)nn(-c2cccc(Cl)c2)c1Cl | -0.2 | 2.9 | 8.2
C[C@@H]1CN([C@H](C)CO)C(=O)c2cccc(NS(=O)(=O)c3ccc(F)cc3)c2O[C@@H]1CN(C)Cc1ccc(-c2ccccc2)cc1 | 1.6 | . | .
CC(=O)c1ccc(OCC(O)COc2ccc(C(C)=O)cc2)cc1 | . | 30.1 | 3.8
COc1ccc(N2CCC(CNC(=O)Nc3cccc(OC)c3)C2)cc1 (configuration not stated) | . | 32.6 | -0.3
O=C(CCC(=O)N1CCSc2ccccc21)Nc1cccc(F)c1 | 10.2* | 13.4 | -2.0
COCC(=O)N1C[C@H](C)[C@@H](OC)CN(C)C(=O)c2ccc(NC(=O)c3ccc(F)cc3)cc2OC[C@@H]1C | -0.6 | . | .
CCc1cccc(C)c1NC(=O)CCCSc1nc2ccccc2s1 | . | -4.8 | 9.1
Cc1ccccc1-c1ccc2c(c1)O[C@@H](CN(C)C(=O)C1CC1)[C@H](C)CN([C@H](C)CO)S2(=O)=O | 1.6 | . | .
Cc1noc(C)c1NC(=O)N(C)C[C@H]1Oc2ccc(NS(=O)(=O)c3ccc(Cl)cc3)cc2C(=O)N([C@@H](C)CO)C[C@H]1C | -1.4 | . | .
Cc1noc(C)c1NC(=O)N[C@@H]1CC[C@H](CCNC(=O)C2CCC2)O[C@H]1CO | -0.7 | . | .
C[C@H]1CN([C@@H](C)CO)C(=O)c2ccccc2-c2ccccc2CO[C@H]1CN(C)C(=O)c1cc(Cl)cc(Cl)c1 | 0.8 | . | .
Nc1ncnc2c(C3OC(CO)C(O)C3O)scc12 (configuration not stated) | 0.1 | . | 54.9*
Cc1ccc(C(=O)CSc2ncnc3sc4c(c23)CCCC4)cc1 | . | 14.7 | 5.4
CCCN1CCC2(CC1)NC(C(=O)O)Cc1c2[nH]c2ccccc12 (configuration not stated) | . | -14.3 | .
SMILES | TcdB inh | DUSP3 inh | PrPC TRFRET
Nc1nc(CSCc2ccccc2)nc(N2CCOCC2)n1 | . | 20.4 | 5.9
C/C(=N\Nc1ccc([N+](=O)[O-])cc1)c1ccc(O)cc1 | 6.7 | 18.5 | -3.1
Cc1ccc(CS(=O)(=O)c2ncc(Cl)c(C(=O)Nc3ccc(OC(F)F)cc3)n2)cc1 | 0.5 | 12.5 | 6.9
N#Cc1c(SCC(=O)Nc2ccc(C(F)(F)F)cc2)sc2c(O)cc(=O)[nH]c12 | 0.8 | 8.0 | -5.8
COc1ccc(NC(=O)N(C)C[C@@H]2Oc3c(NC(=O)Nc4c(C)noc4C)cccc3C(=O)N([C@H](C)CO)C[C@@H]2C)cc1 | 0.8 | . | .
C[C@@H]1CN([C@@H](C)CO)S(=O)(=O)c2ccc(C#Cc3ccncc3)cc2O[C@H]1CN(C)C(=O)C1CC1 | 11.2* | . | .
Nc1ccc2nc(CCCCc3nc4ccccc4[nH]3)[nH]c2c1 | 7.2 | 51.5* | 0.7
COc1ccccc1/C=C/c1ccc2cccc(O)c2n1 | 0.2 | 52.6* | -12.4
O=C(O)c1ccccc1NC(=O)N1C[C@H]2C[C@@H](C1)c1cccc(=O)n1C2 | 14.7* | -7.9 | -6.8
CC(=O)c1cccc(N=c2scc(-c3ccc(S(=O)(=O)N4CCOCC4)cc3)n2CCO)c1 | 0.9 | -11.3 | 24.4*
CC(=O)Nc1ccc(NC(=O)c2cc([N+](=O)[O-])cc([N+](=O)[O-])c2)cc1 | -0.2 | -27.5 | -56.2
CCN(CC)c1ccc(NC(=O)CCS(=O)(=O)c2ccc(Br)cc2)c(C)c1 | -6.4 | 52.3* | -6.3
CC(C)(C)[C@@H]1C=C(C(=O)NCc2nc3ccccc3[nH]2)O[C@H](OCc2ccc(CO)cc2)C1 | 0.3 | . | .
O=C(Nc1cc(F)ccc1F)N[C@H]1CC[C@@H](CCn2cc(C3CC3)nn2)O[C@H]1CO | 1.2 | . | .
